Screening data from PubChem BioAssay.
Compounds with a hit are over-represented: about 1.8% of the library has one in this group of screens.
EWS-Fli inh = EWS/Fli transcriptional activity inhibition; AID 651661; actives 0.67% (n = 350,000); inhibition, % at 12.6 µM; A673 NR0B1-luciferase reporter, viability-normalised;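 active = mean inhibition of at least 50% after viability correction, with every replicate also passing that limit; inconclusive = mean reaches 50% but only one of two replicates passes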;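 also: firefly luciferase signal divided by Alamar Blue viability fluorescence both relative to DMSO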
RAD52 anneal inh = inhibitors of human RAD52 DNA annealing. recombinant RAD52 DNA annealing, FRET fluorescence. inhibition, % at 18.7 µM. actives 0.46% (n = 360,000);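 active = every replicate showing at least 50% inhibition; inconclusive = mean inhibition at least 50% but not in every replicate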
Target sequence (P43351 whole entry, looked up): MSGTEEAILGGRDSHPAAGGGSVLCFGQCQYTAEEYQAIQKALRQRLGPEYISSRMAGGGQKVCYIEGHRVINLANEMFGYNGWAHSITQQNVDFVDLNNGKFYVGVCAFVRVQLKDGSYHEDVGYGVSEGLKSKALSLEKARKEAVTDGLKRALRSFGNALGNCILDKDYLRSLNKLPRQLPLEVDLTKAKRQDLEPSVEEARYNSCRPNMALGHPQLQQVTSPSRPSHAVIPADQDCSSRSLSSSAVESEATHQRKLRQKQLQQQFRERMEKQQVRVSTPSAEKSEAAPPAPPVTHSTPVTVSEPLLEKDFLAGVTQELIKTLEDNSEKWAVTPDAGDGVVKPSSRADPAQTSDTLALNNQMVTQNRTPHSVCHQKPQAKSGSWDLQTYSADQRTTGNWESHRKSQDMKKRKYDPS
GSIS activator = GLuc luminescence reporter in INS-1E cells, primary screen for activators of glucose-dependent secretion of insulin. INS-1E GLuc reporter insulin secretion, 2-3 h. activation, % at 16.6 µM. actives 0.61% (n = 370,000);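 active = lowest replicate activation of at least 40%, so every replicate reaches that level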;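 also: 0% = median of neutral control wells and 100% = median of IBMX positive control wells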
RAD54 inh = blocks human RAD54 Holliday junction branch migration. Q92698. FAM/BHQ fluorescence. inhibition, % at 10.4 µM. actives 0.14% (n = 360,000). AID 602329;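 active = mean normalized replicate activity at least 40 and at least half of replicates scoring 40 or more; inconclusive = only one of the two criteria met; inactive = mean below 40 and under half of replicates reaching 40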;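 also: 0% = median of neutral control wells and 100% = median of positive control wells; inhibitors cause a drop in the FAM fluorescence signal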
F508del corr = CFTR F508del correction in bronchial cells | CFBE cells, YFP halide quenching; stimulated with forskolin plus potentiator P3; % fluorescence drop versus neutral controls | activity (quench increase), % at 7.58 µM | actives 0.36% (n = 350,000) | AID 720511;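 active = mean added fluorescence quench of at least 8% versus neutral control, with both replicates also reaching 8%; inconclusive = only one of the mean or replicate conditions met; inactive = mean below 8% and not both replicates reaching 8%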;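 also: cells transiently co-express mutant CFTR-F508del with the halide-sensitive YFP; corrector assay measuring rescue of mutant channel to the surface after 24 h compound exposure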
LGR2 inh = inhibitors of bursicon-induced Drosophila LGR2 receptor cAMP signaling; inhibition, % at 9.99 µM; actives 0.35% (n = 380,000); AID 720647; HEK293 LGR2, CRE-luciferase, bursicon-stimulated, 4 h;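 active = drop in luminescence signal, shown as inhibition above about 50% in the replicate tests, limit read from the data, passing the limit was not always enough; inconclusive = probably only some replicates passing the limit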;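 also: agonist challenge used bursicon conditioned medium at about half maximal strength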
An asterisk follows results filed as active; ? = inconclusive; / = not tested or not shown; ! = not confirmed by another sample.

SMILES	EWS-Fli inh	RAD52 anneal inh	GSIS activator	RAD54 inh	F508del corr	LGR2 inh
O=C(O)c1ccc(-n2nnnc2SCc2ccccc2Br)cc1	9	-6	48*	-4	-1	-1
COc1ccc(C(O)c2nc(-c3ccc(OC)c(OC)c3)cs2)cc1 (centres undefined)	-8	-11	66*	12	1	-13
N#Cc1ccc(-c2ccc(C3[C@H]4CNC[C@@H]3N4S(=O)(=O)c3ccc(-c4ccccc4)cc3)cc2)cc1 (some centres undefined)	2	82*	12	/	2	-3
C(=Cc1c[nH]c2ccccc12)c1nccc2ccccc12	22	-27	5	-18	1	94*
Cc1nc2nc(C)n(CCN3CCOCC3)c(=O)c2c(-c2cccc([N+](=O)[O-])c2)c1C(=O)CCCCCCCCCCN1CCC(c2ccccc2)(c2ccccc2)CC1	?	97*	-15	/	-2	33
O=C(Nc1cccc(C(F)(F)F)c1)C1(c2ccccc2)CC1	/	/	1	/	/	2
O=C(Nc1ccc(F)cc1)N1CCCCN2[C@@H](CO)[C@@H](c3ccc(-c4cccc(F)c4)cc3)[C@@H]2C1	72*	31	-9	20	-3	-10
O=C(Nc1ccc2c(c1)OCO2)C1Cc2c(-c3ccc4c(c3)OCO4)ccnc2O1 (centres undefined)	53*	-1	/	3	0	21
COc1ccc(C(O)c2nccc3cc(OC)c(OC)cc23)cc1OC (centres undefined)	14	-9	83*	/	3	-5
O=C(Nc1ccccc1)N1CCCCN2[C@H](CO)[C@H](c3ccc(-c4ccccc4F)cc3)[C@H]2C1	19	50*	-33	3	-1	-4
O=C(Nc1cccc(F)c1)N1CCCCN2[C@H](CO)[C@H](c3ccc(-c4ccccc4F)cc3)[C@H]2C1	59*	-35	-17	-3	-1	12
COc1cc(OC)c(-c2nc(-c3ccncc3)no2)cc1OC	3	-19	7	9	-1	5
O=[N+]([O-])c1cccc(-c2nc3ccccc3s/c2=N/O)c1	12	0	82*	0	-1	-19
CC(C)(C)N(Cc1ccccc1)C(=O)c1cc2ccccc2o1	19	-3	23	8	10.0*	9
O=S(=O)(c1cccc(Cl)c1)N1[C@@H]2CNC[C@H]1C2c1ccc(-c2cccc(F)c2)cc1 (some centres undefined)	8	54*!	-1	/	2	-9
O=C(O)c1ccc(CSc2nnnn2-c2ccc(F)cc2)cc1	1	-8	30	/	0	-10
COc1ccc(NC(=O)C2(C)Cc3c(-c4cccc(NC(C)=O)c4)ccnc3O2)cn1 (centres undefined)	59*	-22	3	-8	4	-13
COc1ccc(-c2nc(-c3ccncc3)no2)c(OC)c1	35	-6	-2	-9	1	66*
Cc1ccc(S(=O)(=O)c2nc(S(C)(=O)=O)sc2N2CCCCC2C)cc1 (centres undefined)	17	-12	15	-5	2	19
O=C(Nc1ccccc1)N1CCCCN2[C@H](CO)[C@H](c3ccc(-c4ccccc4F)cc3)[C@@H]2C1	4	-5	-12	12	-1	-3
Cc1ccc2nc3nc(NCC4CCCO4)c(C(=O)NC4CCCC4)cc3c(=O)n2c1 (centres undefined)	-2	/	8	1	2	7
CSc1ccc(Cl)c(C(=O)Nc2ccc(C)cn2)c1	18	-3	17	-3	8	-2
CC1CCN(C(=O)Cn2c3ccccc3c3nc4n(c(=O)c32)CCCS4)CC1	-3	-4	3	-5	-3	-6
COC(=O)c1cccc(C23CC4(C2)[C@H](CN(Cc2ccc(-c5ccccc5)cc2)[C@@H]4c2ccccc2)C3c2ccc(Cl)nc2)c1 (some centres undefined)	-7	/	-17	6	6	10
CCOC(=O)N1CCN(c2c(N3CC=C(c4ccccc4)CC3)c(=O)c2=O)CC1	1	-6	-4	-7	1	-9
SMILES	EWS-Fli inh	RAD52 anneal inh	GSIS activator	RAD54 inh	F508del corr	LGR2 inh
CC1Cc2ccccc2N1C(=S)NC(=O)c1cccc(Br)c1 (centres undefined)	/	/	51*	/	/	-19
COc1ccc(-c2csc(C(O)c3ccc(OC)cc3)n2)cc1 (centres undefined)	3	-5	-27	6	2	-10
O=C(Nc1ccc(F)cc1)N1CCCCN2[C@H](C1)[C@@H](c1ccc(-c3ccccc3F)cc1)[C@@H]2CO	-6	55*	/	2	0	/
CNC(=O)C1(C)Cc2c(-c3ccc4c(c3)OCO4)ccnc2O1 (centres undefined)	-1	-13	17	-1	-3	5
COc1cccc(Nc2ncnc3c2cnn3-c2cccc(C)c2)c1	/	/	/	-11	/	/
CCC(CC)C(=O)c1c[nH]c(C(=O)NC2CCCCCC2)c1	-8	-3	-1	1	3	3
COc1ccc(NC(=O)C2(C)Cc3c(-c4ccc5c(c4)OCO5)ccnc3O2)cc1 (centres undefined)	53*	-6	/	3	2	-1
CC(=O)Nc1cccc(-c2ccnc3c2CC(C)(C(=O)Nc2ccc4c(c2)OCO4)O3)c1 (centres undefined)	49	-7	-14	10	10*	-19
COc1ccc2c3c(n(C)c2c1)[C@H](CO)N(Cc1ccccc1)CC31CN(S(=O)(=O)c2ccc(C)cc2)C1	/	/	-29	/	/	/
CC(=O)Nc1cccc(-c2ccnc3c2CC(C)(C(=O)Nc2ccc(Cl)cc2)O3)c1 (centres undefined)	62*	-10	-21	-5	8	-19
CN(C)c1ccc(CNC(=O)C2(C)Cc3c(-c4ccc5c(c4)OCO5)ccnc3O2)cc1 (centres undefined)	59*	-98	0	-7	1	4
CCCCc1nc(N)c(C#N)c(-c2ccco2)c1CCC	-6	-20	62*	6	2	-10
COc1ccc(NC(=O)C2(C)Cc3c(-c4ccc(NC(C)=O)cc4)ccnc3O2)cn1 (centres undefined)	-5	-18	/	-7	2	8
COc1cc(N)c(C(O)c2nccc3cc(OC)c(OC)cc23)cc1OC (centres undefined)	-50	8	17	11	0	-12
CCCCNc1cc(Cl)nc(N)n1	-14	-26	58*	-5	0	-5
Cc1nc(CN2CCN(S(=O)(=O)c3c(Cl)cc(Br)cc3Cl)CC2)cs1	11	2	68*	/	1	12
COc1ccc(/C=C/C(=O)N(C)C2CCCCC2)cc1Br	-38	-11	-29	/	3	-18
